HT1080NT lethal = kills 2HG-producing HT-1080-NT fibrosarcoma cells | HT-1080-NT fibrosarcoma viability, CellTiter-Glo ATP luminescence, 48 h | Potency, µM (series often up to 46.1 µM), without a hit: at the top dose activity, negative = less viability, most hits filed as cytotoxic | actives 1.6% (n = 360,000) | AID 686970;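 further: NT is the 2HG producing partner of a matched IDH1 knockdown line; 0% = DMSO-treated cells and -100% = media-only wells without cells; nearly all actives have a fitted effect of over 55% in size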
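Viability by CellTiter-Glo luminescence after 48 h compound exposure at 37C of HT-1080-NT cells (750/well, RPMI, 5% FBS). % activity scaled between DMSO wells and medium-only wells, then curve-fitted and categorized by curve class.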
TDP1 cell CPT = growth inhibition of DT40 Tdp1-/-;hTDP1 cells with camptothecin (screen for TDP1 inhibitors) | chicken DT40 Tdp1-/-;hTDP1 cells + 20 nM CPT, ATP luminescence, 48 h | Potency, µM (titrated, usually from 46.2 µM), for inactives: top-dose activity change, negative = growth inhibition, usual class: inhibitors | actives 12% (n = 420,000) | AID 686979; further: on the % scale 0 is the no-effect control and ±100 the full control effect; nearly all actives have a fitted effect of over 55% in size
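Chicken DT40 Tdp1-/- cells complemented with human TDP1, 400 cells/well, exposed to compounds plus 20 nM camptothecin for at least 48 h at 37 C; viability read as ATP content by CellTiter-Glo luminescence.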
TGFb inhibitor = TGF-b pathway inhibition; Potency, µM (titrated, usually from 46.1 µM), inactives show at the top dose activity, negative = inhibition, actives largely listed as inhibitors; actives 1.2% (n = 410,000); HepG2 CAGA-GFP TGF-b/SMAD3 reporter, GFP fluorescence, 18 h; TGF-beta stimulated, 500 pg/mL final; further: on the % scale 0 is the no-effect control and ±100 the full control effect; nearly all actives have a fitted effect of over 65% in size
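HEPG2 CAGA-GFP cells (1000/well, DMEM with 1% FBS) were pre-incubated 2 h at 37 degrees C, given compound by pin tool, then stimulated with TGF-beta at 500 pg/mL final for 18 h before per-cell GFP fluorescence imaging.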
HT1080 IDH1KD tx = HT-1080 IDH1 knockdown cell toxicity (counter line). HT-1080 IDH1 knockdown viability, ATP luminescence, 48 h. actives 2% (n = 360,000). Potency, µM (doses to about 46.1 µM), without a hit: at the highest dose activity, negative = toxicity, most hits filed as cytotoxic;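 further: 0% = DMSO wells and -100% = cell-free medium wells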
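HT-1080-IDH1KD cells (IDH1 knocked down), 750/well in RPMI with 5% FBS, treated with compound 48 h at 37 degrees C. Viability by CellTiter-Glo luminescence, normalised to DMSO and no-cell wells; concentration-response curves classed.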
HepG2 tox = kills HepG2 cells in TGF-b inhibitor counter-screen; HepG2 CAGA-GFP viability, ATP luminescence, 18 h; actives 0.76% (n = 410,000); AID 588856; Potency, µM (highest dose often 46.1 µM), inactives show at the highest dose activity change, negative = cytotoxicity, usual class: cytotoxic
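HepG2 CAGA-GFP cells (1000/well, DMEM with 1% FBS) received compound, then TGF-beta at 500 pg/mL final, and were incubated 18 hours at 37 degrees C. Viability was read by CellTiter-Glo luminescence. Media-only wells were set as complete cell-killing and DMSO as no toxicity.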
DT40 TDP1 no CPT = qHTS for Inhibitors of human tyrosyl-DNA phosphodiesterase 1 (TDP1): qHTS in cells in absence of CPT; DT40 Tdp1-/- hTDP1 cells, no CPT, ATP luminescence, 48 h; Potency, µM (doses to about 46.2 µM), without a hit: at the highest dose activity change, negative = growth inhibition, usual class: inhibitors; actives 15% (n = 420,000); AID 686978, 2013; further: on the % scale 0 is the no-effect control and ±100 the full control effect; nearly all actives have a fitted effect of over 55% in size
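Chicken DT40 Tdp1-/- cells complemented with human TDP1, screened without camptothecin (DMSO vehicle only), 400 cells/well. Compounds pin-transferred, cells incubated at 37 °C for at least 48 hr. Growth read as ATP-dependent luminescence (CellTiter-Glo, 30 min at RT).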
Active calls of the source: *; ? = inconclusive; nt = not tested or not shown; [ ] = dose if it differs, or a comment. Most compounds without a hit are left out; they make up all but 17% or so of the library. The call rests on the fitted dose curve; in most records, active means well fitted curve in the direction sought with a large enough effect; inconclusive means small, poorly fitted or top-dose-only effect, or another doubt; inactive means no such curve, though single readings can be large; an effect the other way counts as inactive or inconclusive. Potency means the concentration at half of the fitted maximal effect.

SMILES	HT1080NT lethal	TDP1 cell CPT	TGFb inhibitor	HT1080 IDH1KD tx	HepG2 tox	DT40 TDP1 no CPT
CC1CCCN(c2ncnc3c2nnn3C)C1 (stereo unspecified)	nt	-12.7%	29.6%	nt	-0.7%	-16.9%
CCCCC[n+]1cccc2c3ccccc3ccc21	?	0.517µM*	?	9.2µM*	-8.1%	0.0073µM*
C=CCC(CC=C)(CNC(=O)C(=O)Nc1ccc(C(=O)OCC)cc1)c1ccccc1	nt	-11.5%	?	nt	-12.1%	-25.5%
CCOC(=O)[C@H]1NN=C(C(=O)OC)[C@@H]1c1ccccc1	-0.4%	-14.3%	?	-0.9%	-22.0%	-9.9%
COc1ccccc1N1CCN(C(=O)c2cc3n(n2)C(C(F)(F)F)CC(c2ccco2)N3)CC1 (stereo unspecified)	-7.4%	14.6µM*	-3.9%	-9.7%	-3.9%	18.4µM*
Cc1c(CC(=O)N[C@H](C(=O)O)C(C)C)c(=O)oc2cc3c(cc12)CCC(C)(C)O3	19.1%	?	3.9%	16.0%	-1.2%	23.1µM*
Nc1c(C(=O)Nc2ccccc2)nnn1Cc1ccc(F)cc1Cl	nt	-22.4%	nt	nt	-0.9%	-17.3%
COc1c(C)c2c(c(O)c1C/C=C(\C)CCC(=O)OCCN1CCOCC1)C(=O)OC2	nt	0.133µM*	nt	nt	nt	0.168µM*
CCCCn1c(N)c(N(CC)C(=O)C(c2ccccc2)c2ccccc2)c(=O)[nH]c1=O	6.8%	-22.1%	-1.2%	3.6%	4.3%	-0.6%
COC(=O)c1cccc(C(=O)NCc2nc(-c3cccc(NC(=O)c4ccoc4C)c3)oc2C)c1	nt	-6.3%[9.04 µM]	nt	nt	nt	20.6µM*
Cc1cc(SCC(=O)N/N=C/c2ccc(O)cc2O)nc2ccccc12	?	?	-11.2%	?	-11.7%	4.11µM*
CN(c1ccc(C(=O)NCCSC(C)(C)C)cc1)S(=O)(=O)c1ccccc1	-5.8%	?	0.5%	-12.3%	2.8%	?
COc1ccc(Cc2c(-c3cccc(Cl)c3)nc3ccc(Br)cn23)c(C)c1	-1.5%	?	?	-14.1%	-33.8%	?
COc1cc(CNc2ncnc3c2ncn3[C@H]2CN(Cc3cccc4ccccc34)C[C@@H](CO)O2)cc(OC)c1OC	?	18.4µM*	?	?	6.7%	23.1µM*
COc1ccccc1/C=C/c1ccnc2ccccc12	nt	?	-23.8%	nt	-33.0%	14.1µM*
COc1ccc2[nH]c3c(c2c1)CCN1C(=O)C(CC(=O)NC(C)(C)C)C[C@H](C(=O)N(C(C)C)C(C)C)[C@@]31C (stereo partly specified)	1.5%	?	-32.7%	-4.7%	-36.2%	?
Cc1cc(NC(=O)CCc2nc3cccnc3n2Cc2cccs2)ccc1Br	nt	16.4µM*	?	nt	-28.0%	20.6µM*
O=C(Nc1ccncc1)C1CC1c1ccccc1 (stereo unspecified)	2.5%	15.8µM*	-17.4%	-25.3%	-14.0%	?
CCCCc1c(-c2ccccc2OC)ncn1CCc1cccc(Cl)c1	18.4µM*	16.4µM*	nt	?	nt	20.6µM*
Fc1cccc(Cc2c(-c3cccc(Cl)c3)nc3c4ccccc4ccn23)c1	?	23.1µM*	-32.2%	?	-28.9%	18.4µM*
C[C@H]1CN([C@@H](C)CO)C(=O)c2cc(Br)cnc2O[C@H]1CN(C)C(=O)c1ccc2c(c1)OCO2	4.6%	16.9%	11.6%	5.0%	12.2%	2.2%
O=C(NCc1ccccn1)c1ccc(Cl)c(S(=O)(=O)NCc2ccccc2)c1	-0.3%	0.4%	-30.2%	-5.2%	-17.8%	-18.6%
Cc1cc(C)c2c(=O)nc(SCc3ccccc3C)n(C3CC3)c2n1	nt	-21.8%	-2.3%	nt	-7.0%	-15.6%
O=C(Nc1ccccc1Cl)c1cc(C2CCCCN2C(=O)c2cccs2)on1 (stereo unspecified)	-0.5%	29.1µM*	-5.2%	-27.3%	-43.2%	?
